Measurements from the supplement of paper PMC11732987, “Enantioselective OTUD7B fragment discovery through chemoproteomics screening and high-throughput optimisation” (Communications Chemistry, 2025).
A number with no mark means an inactive call.

How the values were obtained:
Assay in all cases: log2 ratio of Biotin-Ahx-Ub-VS probe labelling (fragment/DMSO); higher = less target engagement (more negative = stronger competition), active = hit call of the paper (q ≤ 0.05, log2 ratio ≤ -1)
Conditions in all cases: compound concentration: 200 uM; treatment time: 3 h
USP9X = USP9X (UniProt Q93008)
How it was run: (§1)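 Using Biotin-Ahx-Ub-VS at 0.5 µM final for 1 h, DUBs were labelled in HEK293T lysate (495 µg per sample) that had first been treated in triplicate with fragment at 200 µM or vehicle for 3 h. NeutrAvidin enrichment, LysC and trypsin digestion and diaPASEF LC-MS/MS followed. Spectronaut label-free quantities were global-median-normalised. Values are average log2 fragment/vehicle ratios by unpaired t-test, using proteins with ≥2 unique peptides.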

UniProt O00487 = molecular target: UniProt O00487
How it was run: as §1

UniProt O00507 = molecular target: UniProt O00507
How it was run: as §1

UniProt P51784 = molecular target: UniProt P51784
How it was run: as §1

UniProt Q5T2D3 = molecular target: T1, UniProt Q5T2D3
T1 sequence (whole entry): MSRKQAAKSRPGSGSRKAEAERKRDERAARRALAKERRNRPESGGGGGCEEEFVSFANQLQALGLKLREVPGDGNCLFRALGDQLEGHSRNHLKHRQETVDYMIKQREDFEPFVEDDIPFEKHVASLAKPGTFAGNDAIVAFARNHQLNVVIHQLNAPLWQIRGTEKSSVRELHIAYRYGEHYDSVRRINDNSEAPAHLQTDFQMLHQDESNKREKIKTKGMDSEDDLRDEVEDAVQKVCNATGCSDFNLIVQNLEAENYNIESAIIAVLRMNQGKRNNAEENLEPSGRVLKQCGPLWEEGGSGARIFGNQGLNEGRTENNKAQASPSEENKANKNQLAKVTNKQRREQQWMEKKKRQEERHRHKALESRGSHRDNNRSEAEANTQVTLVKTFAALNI
How it was run: as §1

UniProt Q8TE49 = molecular target: T2, UniProt Q8TE49
T2 sequence (whole entry): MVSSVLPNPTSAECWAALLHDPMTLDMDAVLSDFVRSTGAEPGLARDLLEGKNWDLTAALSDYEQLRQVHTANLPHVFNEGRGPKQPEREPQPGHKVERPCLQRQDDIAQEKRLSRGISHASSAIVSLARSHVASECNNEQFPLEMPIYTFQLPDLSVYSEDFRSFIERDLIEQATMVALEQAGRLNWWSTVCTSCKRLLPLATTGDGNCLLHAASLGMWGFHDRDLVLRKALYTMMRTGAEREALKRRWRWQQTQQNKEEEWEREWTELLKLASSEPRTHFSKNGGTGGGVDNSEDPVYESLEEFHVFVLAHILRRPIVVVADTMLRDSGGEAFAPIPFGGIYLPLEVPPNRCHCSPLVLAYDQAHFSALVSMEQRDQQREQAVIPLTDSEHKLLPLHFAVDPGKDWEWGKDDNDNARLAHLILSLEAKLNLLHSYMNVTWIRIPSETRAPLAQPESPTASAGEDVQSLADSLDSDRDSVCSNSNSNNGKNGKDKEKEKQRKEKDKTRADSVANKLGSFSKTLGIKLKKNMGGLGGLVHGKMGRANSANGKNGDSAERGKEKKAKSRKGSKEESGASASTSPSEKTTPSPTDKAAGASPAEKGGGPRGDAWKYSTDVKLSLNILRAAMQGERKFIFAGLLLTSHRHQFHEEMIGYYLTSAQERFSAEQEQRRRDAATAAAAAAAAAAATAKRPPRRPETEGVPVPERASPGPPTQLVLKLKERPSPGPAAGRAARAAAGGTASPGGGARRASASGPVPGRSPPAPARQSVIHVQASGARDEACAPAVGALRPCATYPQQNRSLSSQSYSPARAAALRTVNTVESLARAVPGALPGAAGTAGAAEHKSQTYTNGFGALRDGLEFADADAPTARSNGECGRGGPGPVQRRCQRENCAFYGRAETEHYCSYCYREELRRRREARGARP
How it was run: as §1

UniProt Q9P2H5 = molecular target: T3, UniProt Q9P2H5
T3 sequence (whole entry): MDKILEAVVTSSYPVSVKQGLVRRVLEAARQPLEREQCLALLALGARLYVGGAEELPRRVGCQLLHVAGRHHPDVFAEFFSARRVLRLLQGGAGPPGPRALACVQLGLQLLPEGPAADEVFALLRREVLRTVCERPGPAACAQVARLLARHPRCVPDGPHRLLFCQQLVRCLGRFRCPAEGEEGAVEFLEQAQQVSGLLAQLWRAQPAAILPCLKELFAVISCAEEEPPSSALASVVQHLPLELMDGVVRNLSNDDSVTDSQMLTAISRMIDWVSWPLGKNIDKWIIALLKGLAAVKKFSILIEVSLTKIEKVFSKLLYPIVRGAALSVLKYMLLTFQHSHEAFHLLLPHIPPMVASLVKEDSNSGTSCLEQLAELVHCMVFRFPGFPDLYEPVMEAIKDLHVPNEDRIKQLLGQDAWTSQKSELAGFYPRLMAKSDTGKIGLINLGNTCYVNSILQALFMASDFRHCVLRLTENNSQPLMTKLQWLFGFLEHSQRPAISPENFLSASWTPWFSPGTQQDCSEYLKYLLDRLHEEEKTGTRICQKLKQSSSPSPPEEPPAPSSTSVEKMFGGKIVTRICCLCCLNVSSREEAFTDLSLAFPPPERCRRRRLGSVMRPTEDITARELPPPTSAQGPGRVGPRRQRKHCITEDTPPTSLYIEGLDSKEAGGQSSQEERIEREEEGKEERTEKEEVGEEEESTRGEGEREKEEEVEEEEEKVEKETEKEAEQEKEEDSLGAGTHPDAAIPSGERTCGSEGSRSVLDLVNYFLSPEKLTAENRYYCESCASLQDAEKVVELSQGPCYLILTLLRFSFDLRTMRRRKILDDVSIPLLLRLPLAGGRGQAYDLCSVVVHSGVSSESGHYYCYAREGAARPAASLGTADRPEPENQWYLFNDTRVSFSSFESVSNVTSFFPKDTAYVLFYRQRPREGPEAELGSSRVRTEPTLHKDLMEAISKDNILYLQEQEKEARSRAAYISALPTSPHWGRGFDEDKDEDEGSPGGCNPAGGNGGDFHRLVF
How it was run: as §1

UniProt Q9UGI0 = molecular target: T4, UniProt Q9UGI0
T4 sequence (whole entry): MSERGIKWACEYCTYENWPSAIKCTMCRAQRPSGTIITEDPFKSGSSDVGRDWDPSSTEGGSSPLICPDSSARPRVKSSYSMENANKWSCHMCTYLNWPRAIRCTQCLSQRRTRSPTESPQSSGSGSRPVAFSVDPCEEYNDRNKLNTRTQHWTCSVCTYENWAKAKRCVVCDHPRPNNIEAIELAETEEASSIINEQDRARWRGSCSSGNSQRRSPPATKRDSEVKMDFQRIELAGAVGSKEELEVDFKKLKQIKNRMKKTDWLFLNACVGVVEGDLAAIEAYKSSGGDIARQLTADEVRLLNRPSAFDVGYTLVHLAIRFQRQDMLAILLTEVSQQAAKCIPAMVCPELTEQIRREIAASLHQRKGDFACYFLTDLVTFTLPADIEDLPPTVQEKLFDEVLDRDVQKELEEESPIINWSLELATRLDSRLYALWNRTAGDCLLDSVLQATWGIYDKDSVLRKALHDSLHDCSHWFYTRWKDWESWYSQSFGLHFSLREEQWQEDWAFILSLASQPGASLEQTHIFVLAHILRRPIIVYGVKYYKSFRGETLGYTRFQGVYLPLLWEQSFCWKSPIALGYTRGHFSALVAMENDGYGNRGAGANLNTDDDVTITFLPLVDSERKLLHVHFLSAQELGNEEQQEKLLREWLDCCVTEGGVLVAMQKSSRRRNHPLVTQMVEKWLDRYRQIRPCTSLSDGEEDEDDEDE
How it was run: as §1

YOD1 = molecular target: T5, YOD1 (UniProt Q5VVQ6)
T5 sequence (whole entry): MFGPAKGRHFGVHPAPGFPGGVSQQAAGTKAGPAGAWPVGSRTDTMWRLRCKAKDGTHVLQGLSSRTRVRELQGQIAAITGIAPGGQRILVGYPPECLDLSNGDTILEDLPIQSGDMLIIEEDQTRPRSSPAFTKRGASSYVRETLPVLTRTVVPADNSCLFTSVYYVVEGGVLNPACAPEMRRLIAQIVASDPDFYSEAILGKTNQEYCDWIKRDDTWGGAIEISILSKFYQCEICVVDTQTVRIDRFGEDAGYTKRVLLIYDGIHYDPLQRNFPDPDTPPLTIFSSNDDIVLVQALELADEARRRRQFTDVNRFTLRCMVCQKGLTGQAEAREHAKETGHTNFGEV
How it was run: as §1

UniProt O00487, sequence (O00487 whole entry): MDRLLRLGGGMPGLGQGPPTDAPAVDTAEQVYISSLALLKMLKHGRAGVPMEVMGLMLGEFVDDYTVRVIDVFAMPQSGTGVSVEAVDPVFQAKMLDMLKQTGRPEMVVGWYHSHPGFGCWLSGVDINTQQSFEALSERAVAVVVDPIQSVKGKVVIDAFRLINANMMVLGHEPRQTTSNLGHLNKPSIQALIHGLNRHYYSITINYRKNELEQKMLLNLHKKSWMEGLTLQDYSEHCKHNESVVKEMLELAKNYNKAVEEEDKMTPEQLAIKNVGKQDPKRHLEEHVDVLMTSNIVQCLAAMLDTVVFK
UniProt P51784, sequence (P51784 whole entry): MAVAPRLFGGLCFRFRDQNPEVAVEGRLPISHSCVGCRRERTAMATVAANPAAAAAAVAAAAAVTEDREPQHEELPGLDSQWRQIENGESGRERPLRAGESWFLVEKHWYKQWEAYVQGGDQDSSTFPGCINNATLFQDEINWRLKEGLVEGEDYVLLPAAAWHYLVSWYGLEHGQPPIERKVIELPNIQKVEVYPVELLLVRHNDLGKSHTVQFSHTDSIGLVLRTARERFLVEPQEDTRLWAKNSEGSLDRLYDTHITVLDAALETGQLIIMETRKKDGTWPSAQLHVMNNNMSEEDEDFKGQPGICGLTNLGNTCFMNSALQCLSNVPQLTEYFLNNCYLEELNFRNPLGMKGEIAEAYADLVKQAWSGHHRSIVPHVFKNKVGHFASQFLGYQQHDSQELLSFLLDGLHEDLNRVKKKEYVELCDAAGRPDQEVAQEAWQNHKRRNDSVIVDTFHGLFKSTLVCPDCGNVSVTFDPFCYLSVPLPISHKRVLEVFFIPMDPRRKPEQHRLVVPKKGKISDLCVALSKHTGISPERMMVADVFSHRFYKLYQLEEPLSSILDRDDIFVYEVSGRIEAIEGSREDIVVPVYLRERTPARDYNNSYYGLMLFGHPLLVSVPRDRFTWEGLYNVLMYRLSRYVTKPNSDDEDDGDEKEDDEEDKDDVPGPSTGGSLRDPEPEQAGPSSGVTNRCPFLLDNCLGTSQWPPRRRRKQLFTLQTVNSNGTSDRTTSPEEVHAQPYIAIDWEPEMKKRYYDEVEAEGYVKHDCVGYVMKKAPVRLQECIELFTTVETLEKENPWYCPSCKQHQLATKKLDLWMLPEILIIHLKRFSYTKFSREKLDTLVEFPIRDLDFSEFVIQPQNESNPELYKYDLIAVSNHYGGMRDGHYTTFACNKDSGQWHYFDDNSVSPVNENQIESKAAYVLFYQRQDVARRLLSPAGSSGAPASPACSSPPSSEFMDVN
USP9X, sequence (Q93008 whole entry, the tested form may be a part): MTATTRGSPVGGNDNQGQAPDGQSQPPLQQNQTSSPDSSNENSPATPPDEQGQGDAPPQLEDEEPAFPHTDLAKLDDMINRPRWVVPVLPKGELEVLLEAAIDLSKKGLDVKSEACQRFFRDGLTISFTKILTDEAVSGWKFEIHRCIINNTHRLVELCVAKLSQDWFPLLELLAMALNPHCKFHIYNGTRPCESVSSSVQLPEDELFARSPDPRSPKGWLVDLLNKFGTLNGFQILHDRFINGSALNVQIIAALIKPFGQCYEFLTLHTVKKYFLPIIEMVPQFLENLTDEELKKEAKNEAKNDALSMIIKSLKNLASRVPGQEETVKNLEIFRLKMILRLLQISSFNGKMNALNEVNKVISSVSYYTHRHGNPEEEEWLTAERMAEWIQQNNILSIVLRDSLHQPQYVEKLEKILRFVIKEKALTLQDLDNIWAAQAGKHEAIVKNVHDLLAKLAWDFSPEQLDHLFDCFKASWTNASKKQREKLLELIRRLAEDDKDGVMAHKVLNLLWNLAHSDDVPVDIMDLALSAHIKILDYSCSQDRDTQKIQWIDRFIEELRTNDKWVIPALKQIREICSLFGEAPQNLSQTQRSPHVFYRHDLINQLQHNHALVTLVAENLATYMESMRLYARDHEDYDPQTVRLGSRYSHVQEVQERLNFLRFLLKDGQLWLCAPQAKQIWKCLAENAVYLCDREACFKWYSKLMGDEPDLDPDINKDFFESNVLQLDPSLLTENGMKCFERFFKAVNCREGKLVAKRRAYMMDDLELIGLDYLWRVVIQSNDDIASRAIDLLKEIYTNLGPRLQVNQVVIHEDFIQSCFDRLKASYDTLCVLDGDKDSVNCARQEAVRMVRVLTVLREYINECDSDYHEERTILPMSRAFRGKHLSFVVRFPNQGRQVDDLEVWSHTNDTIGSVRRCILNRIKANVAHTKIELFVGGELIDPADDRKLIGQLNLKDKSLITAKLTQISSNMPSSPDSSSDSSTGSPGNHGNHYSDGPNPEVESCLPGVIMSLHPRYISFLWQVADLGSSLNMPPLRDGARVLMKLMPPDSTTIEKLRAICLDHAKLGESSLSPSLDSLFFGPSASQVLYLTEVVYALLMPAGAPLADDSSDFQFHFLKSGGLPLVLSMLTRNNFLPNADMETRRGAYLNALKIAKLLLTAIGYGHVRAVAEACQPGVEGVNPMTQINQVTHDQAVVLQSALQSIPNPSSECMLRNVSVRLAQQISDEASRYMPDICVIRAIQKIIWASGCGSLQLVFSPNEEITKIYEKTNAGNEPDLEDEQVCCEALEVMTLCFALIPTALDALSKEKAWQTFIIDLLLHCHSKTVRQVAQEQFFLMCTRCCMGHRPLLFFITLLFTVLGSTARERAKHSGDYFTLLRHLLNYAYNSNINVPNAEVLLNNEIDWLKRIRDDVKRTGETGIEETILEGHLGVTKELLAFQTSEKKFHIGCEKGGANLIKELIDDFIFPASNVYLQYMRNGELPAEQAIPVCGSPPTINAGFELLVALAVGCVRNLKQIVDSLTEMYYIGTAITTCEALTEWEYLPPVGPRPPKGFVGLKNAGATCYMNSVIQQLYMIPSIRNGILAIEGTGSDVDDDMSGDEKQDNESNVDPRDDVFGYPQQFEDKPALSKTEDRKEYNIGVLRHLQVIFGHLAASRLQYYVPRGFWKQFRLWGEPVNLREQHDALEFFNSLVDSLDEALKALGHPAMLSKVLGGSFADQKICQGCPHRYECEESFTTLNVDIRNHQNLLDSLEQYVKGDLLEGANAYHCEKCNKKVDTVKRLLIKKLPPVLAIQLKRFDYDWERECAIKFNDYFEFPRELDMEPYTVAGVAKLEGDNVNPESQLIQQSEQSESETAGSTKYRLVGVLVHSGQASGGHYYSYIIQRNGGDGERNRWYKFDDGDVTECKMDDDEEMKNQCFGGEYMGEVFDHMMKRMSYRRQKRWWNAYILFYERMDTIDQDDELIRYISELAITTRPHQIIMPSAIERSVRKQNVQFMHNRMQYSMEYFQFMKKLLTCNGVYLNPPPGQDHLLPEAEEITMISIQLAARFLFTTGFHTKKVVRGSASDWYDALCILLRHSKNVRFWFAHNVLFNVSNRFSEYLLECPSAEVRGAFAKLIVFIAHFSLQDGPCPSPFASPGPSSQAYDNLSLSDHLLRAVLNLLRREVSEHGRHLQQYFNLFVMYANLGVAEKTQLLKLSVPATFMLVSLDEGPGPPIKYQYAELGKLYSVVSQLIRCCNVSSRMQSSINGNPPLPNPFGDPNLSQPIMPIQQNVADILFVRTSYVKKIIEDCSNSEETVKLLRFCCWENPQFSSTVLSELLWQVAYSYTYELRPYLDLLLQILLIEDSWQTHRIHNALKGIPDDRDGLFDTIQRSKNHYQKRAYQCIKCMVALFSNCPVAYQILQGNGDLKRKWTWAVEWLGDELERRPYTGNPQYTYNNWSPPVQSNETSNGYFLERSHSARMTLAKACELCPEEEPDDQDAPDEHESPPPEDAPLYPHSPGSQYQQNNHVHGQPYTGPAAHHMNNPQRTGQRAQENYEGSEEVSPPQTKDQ

Compound: CNC(=O)Cn1cc(NC(=O)CCl)cn1
- log2 ratio of Biotin-Ahx-Ub-VS probe labelling (USP9X): -0.287
- log2 ratio of Biotin-Ahx-Ub-VS probe labelling (UniProt O00487): -0.0928
- log2 ratio of Biotin-Ahx-Ub-VS probe labelling (UniProt O00507): -0.146
- log2 ratio of Biotin-Ahx-Ub-VS probe labelling (UniProt P51784): -0.115
- log2 ratio of Biotin-Ahx-Ub-VS probe labelling (UniProt Q5T2D3): -0.427
- log2 ratio of Biotin-Ahx-Ub-VS probe labelling (UniProt Q8TE49): -0.553
- log2 ratio of Biotin-Ahx-Ub-VS probe labelling (UniProt Q9P2H5): -0.256
- log2 ratio of Biotin-Ahx-Ub-VS probe labelling (UniProt Q9UGI0): -1.09 (active)
- log2 ratio of Biotin-Ahx-Ub-VS probe labelling (YOD1): -0.252
